# Reference: ChEMBL document CHEMBL4513216, “Probing the Open Global Health Chemical Diversity Library for Multistage-Active Starting Points for Next-Generation Antimalarials” (ACS Infect Dis, 2020)
# About 8,600 (12%) of roughly 69,000 compounds showed an effect of 50% or more. For the sample, strong results were picked, then their nearest neighbours and some compounds at random.
# Tested on: Plasmodium berghei
# Experiment: Screen against P. berghei liver stage (PbLuc), transformed with Luciferase, at 10uM
# Type: functional, HepG2
# Settings: tested at 10 uM
row,Compound,INHIBITION [%]
1,Cc1nn(C)c2nc(C3CC3)c(Cl)c(C(=O)O)c12,23.4
2,COc1cc(NC2CCS(=O)(=O)C2)ncn1 (stereo not drawn),33.7
3,COc1cnc(CSc2nnc(C)s2)cc1OCC(N)=O,34.2
4,O=C(c1cccnc1)N1CCC2(CC1)CNc1c(F)cccc12,40.5
5,CNS(=O)(=O)c1ccc(CNC(=O)NCC2CCCO2)cc1 (stereo not drawn),0.932
6,CCc1nnc(NC(=O)Cc2c(C)nc(C)[nH]c2=O)s1,13.75
7,O=c1oc(-c2ccc(F)cc2)nn1CN1CCN(CC2CC2)CC1,30.6
8,CC(O)c1cccc(Nc2nc(NCCO)c3ccccc3n2)c1 (stereo not drawn),44.9
9,CC(=O)N1CCCN(Cc2ccon2)c2ccccc21,32.3
10,Cc1nc(C(=O)N2CC(C)Sc3ccccc32)cs1 (stereo not drawn),56.8
11,COCC1CC2(CCN(C(=O)c3cc(C)oc3C)CC2)CN1C(C)C (stereo not drawn),6.8
12,CCOc1ncccc1NC(=O)N1CCCN(C(=O)OC)CC1,-5.1
13,Cc1cccc(-c2nccnc2C2CCCN(C)C2)c1 (stereo not drawn),16.105
14,CCc1nc(C(=O)N(C)CC(=O)N(C)C)nn1-c1ccccc1Cl,27.9
15,N#CCCN(C(=O)CCc1cscn1)c1ccc2c(c1)OCCO2,-7.46
16,CCn1nccc1CNc1[nH]cnc2nc(C)nc1-2,26.4
17,CN1CCC(N(C)C[C@H]2CC[C@@H](Cc3ccc4c(cnn4C)c3)O2)CC1,14.9
18,COC(=O)C(NC(=O)CCOC(C)C)c1cc(F)ccc1F (stereo not drawn),-19.9
19,CN1CCCC(CCC(=O)N2CCc3sc(C(=O)N(C)C)cc3C2)C1 (stereo not drawn),73.6
20,O=C(NCc1ccc(Cl)s1)c1cc(CN2CCCC(O)C2)on1 (stereo not drawn),49.9
21,COc1ccc(C(C)N(C)Cc2c(C(C)(C)C)[nH]c3ncccc23)cc1 (stereo not drawn),-19
22,Cc1ccc(NC2CCN(C(=O)c3ccc(Cl)o3)CC2)nn1,-33.5
23,Cc1cccc(C(=O)N(CC(=O)O)CC(C)C)c1,28.1

row,Compound,INHIBITION [%]
1,Cc1cnn(CC2CCCN2CC(=O)Nc2nccs2)c1 (stereo not drawn),-12.1
2,O=C(c1cccnc1)N1CCC2(CCN(C(=O)c3ccco3)CC2)C1,59.3
3,CSc1ccc(-c2noc(CN(CC(C)C)CC(C)C)n2)cc1,65.8
4,CCn1nc2c(cc1=O)CN(CCOc1ccccc1C#N)CC2,2.4
5,Cc1ccc(N2CC[C@H]3O[C@@H](C(=O)N4CCCO4)CC[C@H]32)nn1,92.1
6,CCOc1cc(NC(=O)N(C)Cc2ncnn2C)ccc1C,50.1
7,Cc1cnc(CN(C)C2CCN(CCCc3ccccc3)C2)o1 (stereo not drawn),-9.37
8,Fc1cnc(N2CCO[C@H]3CN(CC4CCOC4)C[C@H]32)nc1 (stereo partly drawn),43.1
9,O=C(CN1CCCC(c2ncc[nH]2)C1)NCCCN1CCCCCC1=O (stereo not drawn),45.4
10,O=C1COC2(CCN(CC3CCOCC3)CC2)CN1Cc1ccccn1,27.4
11,O=C1CC2(CCCC2)CN1CCOc1ccc(F)cc1,-144
12,Cc1n[nH]cc1CNc1ccc2c(c1)CN(C(=O)OC(C)(C)C)CC2,80.1
13,COc1ccc(NC(=O)Nc2cnc(N3CCN(C)CC3)nc2)cc1Cl,45
14,Cc1ccc2nc(C)c(C)c(C(=O)N3CCC4(CCO4)CC3)c2c1,33.3
15,Cc1cnccc1-c1cnn(CCNC(=O)C(C)(C)C)c1C1CC1,39.7
16,N#Cc1cccc(CN2CCn3cc(Cn4cccn4)nc3C2)c1,58.8
17,CCc1ccsc1C(=O)N1CCN(CC(C)(C)O)CC1,-13.5
18,Cn1ncc2c1CCCC2NCc1cnc(-c2ccccc2)nc1 (stereo not drawn),33
19,O=C(Nc1cccnc1-n1cc(Cl)cn1)C1CCCCC1,52.6
20,CC(C)Cc1ccc(S(=O)(=O)NCCCN2CCNC(=O)C2)cc1,-20.3
21,CN1CCN(C2CCOCC2)CC12CCC(=O)N(CC1CC1)CC2 (stereo not drawn),5.46
22,Cc1cc(C2CCCN2Cc2ccn(C)c(=O)c2)on1 (stereo not drawn),20.1
23,COc1ccc(OC)c(C2CCN(C(=O)C3CCS(=O)(=O)CC3)C2)c1 (stereo not drawn),40.5

row,Compound,INHIBITION [%]
1,O=C1[C@@H]2CCN(Cc3ccoc3)C[C@@H]2OCCN1c1cccnc1,54.4
2,CCN1CCOC(CNCc2c(Cl)nc3ccccn23)C1 (stereo not drawn),-13.6
3,CC(C)(C)C(=O)N1C[C@@H]2COC[C@]2(c2nnc(C3CC3)o2)C1,-9.54
4,Cc1cccc(CN2C[C@@H]3COC[C@]3(CNC(=O)C3CC3)C2)c1,35.8
5,CC(C)CN1CCC2(CCN(Cc3ccc(F)cc3)CC2)C1=O,-15.9
6,CC(C)C(=O)N1CCN(Cc2cnn(C)c2)CC2(CC(=O)N(C)C2)C1 (stereo not drawn),-10.3
7,O=C(NCC(F)(F)F)c1ccc(-n2cccn2)nn1,-27.8
8,COCCc1noc(CN2CC(n3nc(C)cc3C)C2)n1,-57.4
9,O=C1Nc2ccccc2CN(CC2CCCC2)C12CCNC2 (stereo not drawn),-44.5
10,CCc1nc2c(N3CCCC(c4nccn4CCOC)C3)ncnc2o1 (stereo not drawn),29.1
11,OC(COCc1ccc(Cl)cc1)CN1CC(n2cccn2)C1 (stereo not drawn),-3.6
12,Cc1c[nH]nc1C1CCN(S(=O)(=O)N(C)C)C1 (stereo not drawn),-9.32
13,CC(=O)NCCc1ccc(S(=O)(=O)N(C)C(C)CC(C)C)s1 (stereo not drawn),68.2
14,Cc1cccc(CN2CCC(c3nccn3CC(N)=O)CC2)n1,58.3
15,O=C1NCC2(CCCN(Cc3ccc(F)cc3)C2)Oc2ccccc21 (stereo not drawn),46
16,COCC(=O)NCC1Cn2nnc(-c3ccncc3)c2CO1 (stereo not drawn),-4.02
17,CC(C)CN1Cc2c(C(=O)N(C)C)ncn2-c2ccccc2S1(=O)=O,5.69
18,CN(C)C(=O)Cn1c(C2CC2)c(CN2CCC(O)CC2)c2cccnc21,-8.58
19,COc1c(C2CCCN2CC(=O)Nc2cc(C)nn2C)c(C)nn1C (stereo not drawn),23.5
20,CSCC(=O)N1CCCC(c2cc(C)[nH]n2)C1 (stereo not drawn),28
21,CCCn1ncc(C2CC(=O)NCc3nc4cc(C)ccn4c32)c1C (stereo not drawn),71.5
22,CN(C(=O)Cc1ccc(F)cc1)C1CCN(c2ccccn2)CC1,-1.14
23,CC(C)(C)c1cc(CN2C[C@H]3CC[C@@H](C2)N(Cc2ccccn2)C3)n[nH]1,33.3

row,Compound,INHIBITION [%]
1,COc1ccc(C)cc1CN(CC(N)=O)C(C)C,-4.63
2,CCC(CCO)NS(=O)(=O)c1ccc(Br)cn1 (stereo not drawn),65.4
3,N#Cc1cccnc1Nc1ccc(N2CCC(C(N)=O)CC2)cc1,45.2
4,Cc1nccn1CCC1CCCCN1C(=O)c1ccc(N(C)C)cc1 (stereo not drawn),66.9
5,COc1ccccc1C1CNCCN1C(=O)c1ccc(F)cc1 (stereo not drawn),15.5
6,Cc1cc(C)c(CNC(=O)NCCNc2cnccn2)c(=O)[nH]1,73
7,Cc1c(Cl)c(C(F)(F)F)nn1C(C)C(=O)NC1CCN(C)CC1 (stereo not drawn),26.8
8,COc1cccc(CN2C[C@@H]3CC[C@@](O)(c4ccccn4)[C@@H]3C2)c1OC,24.8
9,O=C1CC[C@H]2[C@H](CCN2C(=O)C2CCCO2)N1Cc1cccnc1 (stereo partly drawn),5.96
10,OC1CCN([C@@H]2CCN(c3nc(-c4ccccc4)no3)C[C@H]2O)CC1,69.8
11,O=C(Nc1cc(CCC2CCN(CCO)CC2)ccn1)c1ccccn1,52.8
12,CC(C)C1SCC(=O)Nc2c1cnn2-c1ccc(Cl)cc1 (stereo not drawn),78
13,c1cnc(-c2nc(CN3CCCC(Cn4cncn4)C3)cs2)nc1 (stereo not drawn),15.6
14,CC1CCN(C(=O)[C@H]2C[C@@H]3CCN(CC4CCOCC4)C[C@@H]3O2)CC1,24.9
15,Cc1c(F)cccc1S(=O)(=O)NCC(C)(C)CC(C)O (stereo not drawn),-11.9
16,O=C(CCCOc1ccccc1)N1CCCC(n2cncn2)C1 (stereo not drawn),14.133
17,CN(C)[C@@H]1CCN(C(=O)c2ccco2)[C@H]1Cc1cnn(C)c1,33.4
18,CN(C)c1nc2cn(C3CC(C)(C)NC(C)(C)C3)c(=O)c-2c[nH]1,20.1
19,CC(C)n1[nH]c(=O)c2c1NC(=O)CC2c1cccc(O)c1 (stereo not drawn),-47
20,Cc1ccccc1CN1CCCC1c1cccc(Nc2nccs2)n1 (stereo not drawn),71.8
21,Cc1ccc(CC(=O)N2CCc3nnc(N(C)C)cc3C2)s1,12.85
22,COCCN1C(=O)[C@@H]2CC[C@H]1CN(S(=O)(=O)c1ccc(OC)cc1)C2,1.56
23,Cc1n[nH]c(C)c1-c1cc(-c2cccc(O)c2)nc(N)c1C#N,57.6

row,Compound,INHIBITION [%]
1,CCN(CC1CCCO1)C(=O)Nc1cccc(Cl)c1OC (stereo not drawn),26.4
2,COc1nc2ccn(CCc3cnccn3)c(=O)c2cc1C#N,72.6
3,CC(=O)N1CCN(C(=O)c2cc(-n3cnnn3)ccc2Cl)CC1,6.32
4,Cc1ccc(F)cc1-n1c(CN(C)S(C)(=O)=O)n[nH]c1=O,49.4
5,Cc1cc(CN2CCN(C(=O)NCCc3csc(C)n3)CC2)on1,-43.5
6,CCC(=O)NC1CCCN(Cc2ccc(-n3ccnc3)cc2)C1 (stereo not drawn),41.5
7,CC(C)NC(=O)CCNC(=O)c1cnc(Cc2ccc(F)cc2)s1,10.6
8,Cc1cccc(N2CCC3(CCCN(C(=O)c4cccnc4)C3)CC2)n1,-1.26
9,O=C1N(CC2CC2)C(c2cncs2)NC12CCCC2 (stereo not drawn),49
10,Cc1nc(CC(=O)NCc2csc(N3CCCC3)n2)cs1,70.3
11,CSCC(CCO)NC(=O)Nc1cc(F)ccc1C (stereo not drawn),50.4
12,COCC(=O)N1C[C@H]2CCCC(OCc3cccnc3)[C@H]2C1 (stereo partly drawn),-3.52
13,COCC(=O)N1CCCC1c1cc(Nc2nnc(C)s2)nc(C)n1 (stereo not drawn),18.2
14,CC(C)c1nc(CN(C)C(=O)c2ccc3c(c2)OCC(=O)N3)cs1,-19.9
15,COc1ccc(CN2CCN(C3CCc4ccccc4C3)CC2)cc1O (stereo not drawn),46.7
16,O=C([C@H]1COC[C@H]2CN(CC3CCC3)C[C@H]21)N1CCOCC1,24.6
17,Cc1cccc(C(=O)N2CCC(c3n[nH]c(C4CC4)n3)CC2)c1,44.1
18,CNC(=O)c1ccc2c(OC)n(C)nc2c1,20.7
19,Cc1nn(C)c(C)c1CC(=O)NCc1cccnc1OC1CCCC1,29.8
20,CCN(C)C(=O)Nc1cc(F)c(OC)cc1F,14.9
21,O=C(NCCNS(=O)(=O)C1CCCCC1)c1ccccc1,15.4
